Drawing on PubChem BioAssay, this text covers composite z-score and z-score for six compounds.

Calls of active or inactive are those of the source.

For assay [1], the system named is Plasmodium falciparum Sir2 (PF13_0152, Sir2A). The assay is described as follows: Plasmodium falciparum Sir2A binding compounds – biochemical, small-molecule microarray, 635 nm fluorescence, primary screen (AID 1098).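 Further: score merges spot fluorescence intensity with its signal-to-noise ratio.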 To be noted: fluorescence 635 nm, higher = more signal.
Assay [2] can be described thus: probe aDKK1 binding to arrayed compounds – biochemical, biotinylated probe, 635/667 nm fluorescence, primary screen (AID 1099).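 Further: score merges 667nm spot fluorescence with signal to noise across triplicate slides.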 Conditions: small-molecule microarray, higher = more signal.
Assay [3] in a line: probe aCHRDL2 binding to arrayed compounds – biochemical, biotinylated probe, 635/667 nm fluorescence, primary screen (AID 1100). To be noted: small-molecule microarray, higher = more signal.
The nature of assay [4]: change in splice reporter luminescence, either direction, cell-based, HEK293, spliceosome inhibition project, primary screen (AID 1101).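 Further: HEK293 cells carrying a splicing-competent luciferase reporter gene; test concentration not given here.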 To be noted: HEK293 splicing luciferase reporter, 24 h, higher = more signal, called active from +8 up or from −8 down. In general terms: In a reporter assay the amount or activity of a reporter protein is the signal.
Assay [5] concerns the target Fibroblast growth factor 10 (Homo sapiens) (UniProt O15520). The assay is described as follows: compounds binding fibroblast growth factor 10 – biochemical, small-molecule microarray, 635 nm fluorescence, primary screen (AID 1102). To be noted: FGF10 binding, fluorescence 635 nm, higher = more signal.
The subject of assay [6] is glycogen synthase kinase-3 (GSK3A per assay name; protocol says GSK3B). The assay is described as follows: compounds binding glycogen synthase kinase-3 – biochemical, small-molecule microarray, 635 nm fluorescence, GSK3A, primary screen (AID 1103). Further: the record names both GSK3A and GSK3B. Conditions: fluorescence 635 nm, higher = more signal.
In assay [7] the target is Epidermal growth factor receptor (Homo sapiens) (UniProt P00533). In words: compounds binding epidermal growth factor receptor – biochemical, small-molecule microarray, 635 nm fluorescence, primary screen (AID 1104).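 Further: score merges 667 nm emission intensity with spot signal to noise over triplicate slides.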 Conditions: EGFR binding, higher = more signal.
Chain of Epidermal growth factor receptor (Homo sapiens) (P00533 whole entry, looked up): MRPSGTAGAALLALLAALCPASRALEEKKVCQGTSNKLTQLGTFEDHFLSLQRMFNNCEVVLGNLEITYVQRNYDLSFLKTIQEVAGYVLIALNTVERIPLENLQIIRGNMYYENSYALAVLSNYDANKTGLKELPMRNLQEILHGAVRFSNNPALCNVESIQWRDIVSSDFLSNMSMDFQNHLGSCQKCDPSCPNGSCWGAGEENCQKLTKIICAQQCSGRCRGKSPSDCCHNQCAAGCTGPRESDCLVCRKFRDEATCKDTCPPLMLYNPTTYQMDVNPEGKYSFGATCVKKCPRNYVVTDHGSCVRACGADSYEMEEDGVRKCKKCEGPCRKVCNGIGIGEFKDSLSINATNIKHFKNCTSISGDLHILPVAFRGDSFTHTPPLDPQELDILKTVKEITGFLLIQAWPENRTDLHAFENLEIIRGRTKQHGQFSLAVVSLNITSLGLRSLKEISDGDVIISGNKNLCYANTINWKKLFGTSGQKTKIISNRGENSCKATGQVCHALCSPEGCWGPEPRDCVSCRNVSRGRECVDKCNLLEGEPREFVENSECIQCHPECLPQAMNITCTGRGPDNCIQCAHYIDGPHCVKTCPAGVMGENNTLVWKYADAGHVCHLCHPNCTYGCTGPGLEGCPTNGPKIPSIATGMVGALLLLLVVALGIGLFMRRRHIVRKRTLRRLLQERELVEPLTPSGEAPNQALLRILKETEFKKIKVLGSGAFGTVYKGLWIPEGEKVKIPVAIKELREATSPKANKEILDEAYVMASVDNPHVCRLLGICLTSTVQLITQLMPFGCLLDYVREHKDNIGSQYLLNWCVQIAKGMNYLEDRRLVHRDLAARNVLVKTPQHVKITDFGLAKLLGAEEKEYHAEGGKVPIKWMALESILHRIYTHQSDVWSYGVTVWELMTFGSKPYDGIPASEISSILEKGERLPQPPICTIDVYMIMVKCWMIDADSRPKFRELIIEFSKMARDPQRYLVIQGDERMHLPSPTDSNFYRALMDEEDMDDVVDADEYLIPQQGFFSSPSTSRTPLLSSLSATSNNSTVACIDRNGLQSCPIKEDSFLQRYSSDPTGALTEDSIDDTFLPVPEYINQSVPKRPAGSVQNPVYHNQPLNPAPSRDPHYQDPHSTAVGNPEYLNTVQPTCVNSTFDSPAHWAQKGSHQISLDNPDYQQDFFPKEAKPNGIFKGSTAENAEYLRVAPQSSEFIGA
In assay [8] the target is Follistatin-related protein 3 (Homo sapiens) (UniProt O95633). In words: compounds binding follistatin-related protein 3 – biochemical, small-molecule microarray, 635 nm fluorescence, primary screen (AID 1105).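 Further: score merges emission near 667 nm and signal to noise per printed spot across three slides.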 To be noted: FSTL3 binding, higher = more signal.
Chain of Follistatin-related protein 3 (Homo sapiens) (O95633 whole entry, looked up): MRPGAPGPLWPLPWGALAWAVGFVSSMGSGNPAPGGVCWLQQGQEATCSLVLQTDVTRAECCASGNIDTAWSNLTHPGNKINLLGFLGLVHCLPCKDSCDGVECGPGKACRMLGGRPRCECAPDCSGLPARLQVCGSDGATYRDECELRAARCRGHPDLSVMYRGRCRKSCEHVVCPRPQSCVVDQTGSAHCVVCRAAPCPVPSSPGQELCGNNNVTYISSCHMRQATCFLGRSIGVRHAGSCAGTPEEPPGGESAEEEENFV
Assay [9] has as its target Dickkopf-related protein 1 (Homo sapiens) (UniProt O94907). In words: small molecules binding DKK1 protein – biochemical, small-molecule microarray, 635 nm fluorescence scan, primary screen (AID 1106).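 Further: score merges emission near 667 nm with signal to noise over three replicate slides.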 Conditions: higher = more signal.
Assay [10] relates to Inhibin beta A chain (activin A). The assay is described as follows: small molecules binding activin A – biochemical, small-molecule microarray, 635 nm fluorescence scan, primary screen (AID 1107).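 Further: mouse activin A protein probed at 4.33 µg/mL on printed slides; score merges bound-protein fluorescence near 667 nm with spot signal-to-noise.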 Conditions: INHBA, higher = more signal.
Assay [11] concerns Human papillomavirus type 1a protein E7 (residues 44-93). The assay is described as follows: small molecules binding HPV E7 44-93 – biochemical, small-molecule microarray, residues 44-93, 635 nm fluorescence, primary screen (AID 1108).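 Further: E7 fragment applied at 1 µg/mL in TBST for 1 h at 4 C; score combines spot fluorescence with its signal to noise ratio.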 To be noted: fluorescence 635 nm, higher = more signal.
Assay [12] can be described thus: hepatitis C replication reporter changes, two-sided – Huh7 cells, luciferase reporter, HCV replication inhibitor project, primary screen (AID 1109).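 Further: huh7 hepatoma cells harbouring a luciferase neomycin HCV replicon reporter; luciferase luminescence as measure of HCV replicon replication; test concentration not given here.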 Conditions: Huh7 HCV replicon luciferase reporter, 48 h; higher = more signal.
The target of assay [13] is Left-right determination factor 2 (Homo sapiens) (UniProt O00292). The assay is described as follows: small molecules binding LEFTY2 protein – biochemical, small-molecule microarray, 635 nm fluorescence scan, primary screen (AID 1110). To be noted: higher = more signal.
Chain of Left-right determination factor 2 (Homo sapiens) (O00292 whole entry, looked up): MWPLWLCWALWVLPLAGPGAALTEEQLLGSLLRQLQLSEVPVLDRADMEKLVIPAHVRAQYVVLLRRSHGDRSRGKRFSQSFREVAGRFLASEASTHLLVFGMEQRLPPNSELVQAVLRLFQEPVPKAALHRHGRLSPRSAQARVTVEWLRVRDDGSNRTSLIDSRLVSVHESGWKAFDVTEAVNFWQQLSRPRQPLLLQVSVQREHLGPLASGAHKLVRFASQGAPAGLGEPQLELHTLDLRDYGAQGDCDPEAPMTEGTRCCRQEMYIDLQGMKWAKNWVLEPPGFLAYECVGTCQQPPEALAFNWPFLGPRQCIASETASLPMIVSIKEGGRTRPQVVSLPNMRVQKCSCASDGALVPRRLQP
Assay [14] deals with Calmodulin-1 (Homo sapiens) (UniProt P0DP23). The assay is described as follows: small molecules binding calmodulin-1 with EGTA – biochemical, small-molecule microarray, Cy5-labelled CALM1, profiling panel (AID 1111).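 Further: labelled calmodulin applied in Tris saline Tween buffer holding calcium plus EGTA and DTT.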 Conditions: Cy5-CALM1 binding fluorescence, higher = more signal.
The target is the same in assay [15]. In words: small molecules binding Ca-loaded calmodulin-1 – biochemical, small-molecule microarray, Cy5-labelled CALM1, plus calcium, artefact control for SMM control-protein annotation, profiling panel (AID 1112).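 Further: score merges spot fluorescence with signal to noise from triplicate slides.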 Conditions: Cy5-CALM1 binding fluorescence, higher = more signal.
The nature of assay [16]: probe aWnt5a binding to arrayed compounds – biochemical, biotinylated probe, 635/667 nm fluorescence, primary screen (AID 1113).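 Further: score merges 667 nm fluorescence intensity with signal-to-noise per printed feature.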 Conditions: small-molecule microarray, higher = more signal.
Assay [17] can be described thus: probe aShh binding to arrayed compounds – biochemical, biotinylated probe, 635/667 nm fluorescence, primary screen (AID 1114).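 Further: probe is biotin-labelled aShh protein from a stem cell growth factor screen; measures binding of labelled protein to compounds printed on the slide; score merges feature fluorescence at 667 nm with signal-to-noise.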 To be noted: small-molecule microarray, higher = more signal.
A short description of assay [18]: probe aNog binding to arrayed compounds – biochemical, biotinylated probe, 635/667 nm fluorescence, primary screen (AID 1115).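 Further: probe is biotinylated aNog protein used at 0.15 µg/mL for 1 h at 4 C; z-score combines 667 nm fluorescence of each spot with its signal to noise.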 To be noted: small-molecule microarray, higher = more signal.
In assay [19] the target is Torsin-1A-interacting protein 1 (Homo sapiens) (UniProt Q5JTV8). The assay is described as follows: compound microarray binding of lysate hLAP1 – cell lysate, small-molecule microarray, COS7 lysate, 635/667 nm fluorescence, primary screen (AID 1116). Conditions: 635 nm fluorescence, higher = more signal.
Chain of Torsin-1A-interacting protein 1 (Homo sapiens) (Q5JTV8 whole entry, looked up): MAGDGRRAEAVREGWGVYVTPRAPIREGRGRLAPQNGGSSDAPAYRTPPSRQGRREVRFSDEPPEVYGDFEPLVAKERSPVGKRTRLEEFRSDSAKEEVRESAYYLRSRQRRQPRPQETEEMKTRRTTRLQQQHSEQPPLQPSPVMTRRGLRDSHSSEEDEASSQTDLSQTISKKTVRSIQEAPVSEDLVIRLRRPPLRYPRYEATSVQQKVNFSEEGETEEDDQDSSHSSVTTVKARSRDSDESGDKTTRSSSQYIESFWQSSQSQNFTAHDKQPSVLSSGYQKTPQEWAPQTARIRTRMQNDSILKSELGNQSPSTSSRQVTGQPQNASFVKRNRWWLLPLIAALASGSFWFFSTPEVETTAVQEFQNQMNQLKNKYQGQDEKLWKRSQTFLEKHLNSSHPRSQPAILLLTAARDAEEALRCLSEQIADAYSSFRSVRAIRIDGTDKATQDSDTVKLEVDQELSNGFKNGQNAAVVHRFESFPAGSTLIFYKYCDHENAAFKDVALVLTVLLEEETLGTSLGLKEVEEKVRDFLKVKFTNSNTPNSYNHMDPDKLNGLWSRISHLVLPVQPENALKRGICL
Assay [20] has as its target Alpha-bungarotoxin (Bungarus multicinctus) (UniProt P60615). In words: compounds binding labelled alpha-BTX control protein – biochemical, small-molecule microarray, Alexa647 label, 635/667 nm fluorescence, artefact control for SMM control protein annotation, profiling panel (AID 1117). To be noted: alpha-BTX-A647 binding fluorescence, higher = more signal.

Chain of Dickkopf-related protein 1 (Homo sapiens) (O94907 whole entry, looked up): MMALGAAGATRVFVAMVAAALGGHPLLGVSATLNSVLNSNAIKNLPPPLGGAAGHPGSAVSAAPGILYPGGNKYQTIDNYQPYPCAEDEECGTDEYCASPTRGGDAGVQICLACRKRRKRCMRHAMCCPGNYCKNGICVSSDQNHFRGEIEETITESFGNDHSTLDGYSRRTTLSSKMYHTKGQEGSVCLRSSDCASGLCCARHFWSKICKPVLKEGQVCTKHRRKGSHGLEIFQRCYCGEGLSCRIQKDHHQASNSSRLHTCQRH
Chain of Fibroblast growth factor 10 (Homo sapiens) (O15520 whole entry, looked up): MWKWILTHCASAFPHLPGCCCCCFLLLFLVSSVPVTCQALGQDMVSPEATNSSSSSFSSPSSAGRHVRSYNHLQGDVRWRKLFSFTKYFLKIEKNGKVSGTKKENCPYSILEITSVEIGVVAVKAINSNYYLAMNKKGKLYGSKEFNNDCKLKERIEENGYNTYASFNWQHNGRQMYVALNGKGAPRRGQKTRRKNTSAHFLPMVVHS
Chain of Alpha-bungarotoxin (Bungarus multicinctus) (P60615 whole entry, looked up): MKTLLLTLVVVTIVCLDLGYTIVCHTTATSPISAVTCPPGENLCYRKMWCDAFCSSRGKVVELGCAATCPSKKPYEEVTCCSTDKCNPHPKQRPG

For the compound `C=C(/C(=C/C[C@@H](OC(=O)c1ccncc1)c1cccc(OCCO)c1)c1cnc2ccccc2c1)C(C)C`, the composite z-score came out at 0.198 in assay [1]; 0.0215 in [2]; 0.415 in assay [3]; 1.5 in [5]; 1.18 in [6]; 0.922 in assay [7]. For the same compound, the composite z-score was determined as 1.51 in assay [8]; 0.858 in assay [9]; 1.52 in assay [10]; 1.08 in assay [11]; 0.775 in assay [13]; 0.0848 in [14]. Further, the composite z-score is 0.11 in assay [15]; 0.0215 in assay [16]; -0.0769 in [17]; 0.419 in assay [18]; 1.37 in [19]; 2.57 in assay [20]. In addition, the figures for the z-score in [4] and in assay [12] were -0.537 (inactive) and -1.96, respectively.

Regarding `CC(C)(C)OC(=O)CC[C@]12N=C(c3ccc(OCCCO)cc3)O[C@H]1c1ccccc1N(Cc1ccccc1)C2=O`, the composite z-score in assay [1] was 0.907; in [2], 0.492; in assay [3] it was 0.462; in [5], 1.18; in assay [6] it was 1.26; in [7], -0.0167. Moreover, the composite z-score in assay [8] was 0.483; in [9], 0.168; in assay [10], 0.777; in [11], 0.552; in [13], 0.27; in assay [14], 0.42. Also, the composite z-score was 0.348 in [15]; -0.0765 in assay [16]; -0.0969 in assay [17]; 0.963 in assay [18]; 1.36 in [19]; 1.28 in [20]. For the same compound, the z-score in assay [4] was -0.601 (inactive); in assay [12] it was -2.09.

For the compound `[N-]=[N+]=NCc1ccccc1[C@H]1OC(c2ccc(OCCCO)cc2)=N[C@@]1(Cc1ccccc1)C(=O)NCCN1CCOCC1`, the composite z-score in [1] was 1.23; in [2] it was -0.378; in assay [3] it was 0.75; in [5], 1.43; in assay [6], 1.21; in assay [7], 0.446. The composite z-score in assay [8] is 1.07; in assay [9], 0.0815; in assay [10], 0.768; in assay [11] it was -0.442; in assay [13] it was 0.293; in assay [14], 0.572. The composite z-score in [15] is -0.138; in [16] it was 0.0711; in assay [17], 0.0088; in [18], 1.97; in assay [19] it was 1.28; in [20] it was 1.78. For the same compound, the z-score was -1.06 (inactive) in [4] and -1.62 in [12].

Take `COCC1=C2[C@@H](CCc3ccccc3)OB(O)C[C@@H]2[C@@H]2C(=O)N(C)C(=O)[C@@H]2C1`: the composite z-score is -0.069 in assay [1]; -0.333 in [2]; -0.57 in assay [3]; 0.711 in [5]; -0.0422 in assay [6]; 0.3 in assay [7]. Besides, the composite z-score in [8] is 0.146; in [9], 0.216; in assay [10], 0.808; in assay [11] it was -0.152; in assay [13] it was 0.211; in assay [14] it was -0.344. For the same compound, the composite z-score in [15] is -0.294; in assay [16], -0.0405; in [17], -0.138; in [18] it was -0.205; in [19], 0.226; in assay [20], -0.273. The z-score is 0.348 (inactive) in assay [4] and -1.2 in assay [12].

Take `O=C(O)[C@H]1C[C@H]2C(=O)N[C@@H](Cc3ccccc3)C(=O)N2[C@H]1c1cccc(OCCO)c1`: the composite z-score in assay [1] was 0.348; in assay [2], 0.507; in assay [3], 0.198; in assay [5] it was 0.986; in assay [6] it was 0.874; in assay [7], 0.391. Besides, the composite z-score in [8] is 1.2; in [9] it was 1.17; in assay [10], 0.206; in assay [11], 0.0635; in [13], 0.978; in assay [14], -0.309. Moreover, the composite z-score in assay [15] was -0.411; in assay [16], 0.0079; in assay [17], -0.214; in [18], 0.185; in [19], 0.543; in assay [20], 0.366. The z-score in [4] is -0.129 (inactive); in assay [12], 4.5.

Take `NC(=O)[C@H]1[C@@H]2C(=O)O[C@@H](c3ccccc3)[C@@H](c3ccccc3)N2[C@@H](c2ccc(O)cc2)[C@]12C(=O)Nc1ccc(C#CC3=CCCCC3)cc12`: the composite z-score is -0.165 in assay [1]; -0.157 in assay [2]; 0.724 in assay [3]; 0.0647 in [5]; -0.229 in assay [6]; -0.433 in assay [7]. Besides, the composite z-score in [8] was -0.0656; in [9], -0.0761; in assay [10], 0.0756; in [11] it was 1.42; in assay [13] it was -0.443; in assay [14] it was 0.0791. Also, the composite z-score in assay [15] was -0.413; in [16], -0.0792; in assay [17], -0.279; in [18], -0.185; in assay [19], 0.731; in [20] it was 1.02. The z-score in [4] was -1.67 (inactive); in [12] it was -1.49.
